# Assay outcomes from PubChem.
# The list is not random: actives were taken first. Their share in the collection is about 9.5%.
# NS1 inh: inhibitors of influenza NS1 protein function; 270,000 tested, 0.4% active; Potency, µM (top dose mostly 46.1 µM), for inactives: top-dose activity, positive = more growth; calls by dose curve; also: actives are rising curves; nearly all actives have a fitted effect of over 50% in size
#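 Growth recovery, yeast-based: influenza A NS1 expressed in S. cerevisiae causes slow growth, and suppressors are detected by OD600. The parent strain without NS1 is used as positive control.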
# RE007 growth inh: less growth of the S. pombe RE007 Vpr strain; AID 651644; 360,000 tested, 0.21% active; S. pombe RE007 Vpr strain, BacTiter-Glo ATP luminescence, 24 h; Potency, µM (titrated, usually from 92.2 µM), for the others: at the highest dose activity change, negative = less growth, most hits filed as inhibitors; active = well fitted falling curve with a large enough effect; inconclusive = small, poorly fitted or top-dose-only effect; inactive = no such curve, though single readings can be large or run the other way; also: % is scaled to controls: 0 for no effect and ±100 for the full control effect; nearly all actives have a fitted effect of over 50% in size
#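 Fission yeast strain RE007, carrying one chromosomally integrated HIV-1 vpr copy, was seeded at OD 0.01 in PMG+AL medium with 23 nL pinned compound. After 24 h at 30 °C and 99% humidity, viability was read by BacTiter-Glo luminescence.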
# SARS PLP yeast: SARS-CoV PLP inhibition in yeast. 330,000 tested, 0.19% active. Potency, µM (titrated, usually from 32.9 µM), without a hit: top-dose activity, positive = growth rescue, hits mostly activators. S. cerevisiae expressing SARS-CoV PLpro, growth rescue. AID 485353; calls by dose curve; also: 0% is about no effect; nearly all actives have a fitted effect of over 55% in size
# Pf growth 48h: inhibits P. falciparum growth in the first generation, 48 h; P. falciparum luciferase growth in erythrocytes, 48 h; Potency, µM (titrated, usually from 28.7 µM), for inactives: at the highest dose activity change, negative = inhibition, hits mostly inhibitors; 310,000 tested, 5.9% active; also: % is scaled to controls: 0 for no effect and ±100 for the full control effect
#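 Firefly luciferase activity from engineered P. falciparum reports growth; inhibitors lower the luminescent signal. Cultures contained 2% hematocrit erythrocytes at 0.1% final parasitemia.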
# Pf growth 96h: P. falciparum growth inhibition at 96 hours. P. falciparum luciferase reporter growth, 96 h. Potency, µM (top dose mostly 28.7 µM), for inactives: at the highest dose activity change, negative = inhibition, usual class: inhibitors. 320,000 tested, 6.9% active; also: % is scaled to controls: 0 for no effect and ±100 for the full control effect
#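 Parasite growth measured via integrated firefly luciferase reporter in P. falciparum. Infected erythrocytes at 2% hematocrit, 0.05% parasitemia final were treated 96 hours at 37 C under 5% CO2, and luminescence was read.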
# Active calls of the source: *; ? = inconclusive; nt = not tested or not shown; ! = a repeat was not active; [ ] = remark or other dose. Unless noted, calls follow the shape of the dose curve; as a rule, active = well fitted inhibition curve with a large enough effect; inconclusive = small, poorly fitted or top-dose-only effect, or another doubt; inactive = no such curve, though single readings can be large or run the other way. Potency is read from the fitted curve at half-maximal effect.
SMILES,NS1 inh,RE007 growth inh,SARS PLP yeast,Pf growth 48h,Pf growth 96h
CCCC1CCc2c(sc(NC(=O)OCC)c2C#N)C1 (stereo not drawn),11.2%,?,-11.8%,-26.6%,11.7µM*
COc1ccc(NS(=O)(=O)c2cccc(C(=O)NCC(c3ccc(OC)cc3)N3CCCC3)c2)cc1 (stereo not drawn),nt,-6.7%,2.0%,6.57µM*,7.38µM*
Cc1cccc(/C=N/n2c(C)nc3ccccc3c2=O)c1,-3.5%,-5.4%,0.9%,17.0%,50.5%
Cc1noc(C)c1COc1ccc(C(=O)OCC(=O)N2c3ccccc3NC(=O)C2(C)C)cc1,13.7%,0.2%,-0.3%,nt,?
O=C(OCc1ccccc1)N1Cc2ccnnc2CC1c1ccccc1Br (stereo not drawn),nt,6.3%,nt,nt,nt
COC(=O)CN(c1ccc(OC)cc1)S(=O)(=O)c1c(C)noc1C,1.5%,43.5%,2.8%,-12.1%,3.3%
CC(=O)Nc1ccc(S(=O)(=O)Nc2cccc3cccnc23)cc1,-12.2%,6.5%,-1.7%,4.3%,14.9%
CCOc1ccc(C2CC(c3cccc(Cl)c3)n3nc(N)nc3N2)cc1 (stereo not drawn),-6.2%,-1.1%,-5.9%,4.4%,3.7µM*
CCC(=O)Nc1ccc(S(=O)(=O)N2CCC(c3nc4ccccc4[nH]3)CC2)cc1,nt,3.4%,-3.6%,?,?
O=C(C1CC(=O)N(c2ccc(F)cc2)C1)N1CCC(c2nc3ccccc3[nH]2)CC1 (stereo not drawn),nt,2.8%,2.2%,?,8.28µM*
Cc1c(-c2ccccc2)nc2ccccc2c1C(=O)Nc1ccncc1,-30.1%,-1.7%,-0.8%,1.65µM*,0.329µM*
O=C(Cn1cnc2ccccc21)N/N=C/C(Br)=C/c1ccccc1,16.2%,-11.8%,4.6%,-4.3%,?
CCOC(=O)C(C)Sc1nc(-c2ccccn2)ncc1OC (stereo not drawn),nt,9.9%,3.7%,13.1µM*,3.29µM*
O=C(CN(c1ccc(F)cc1)S(=O)(=O)c1ccc2c(c1)OCCO2)Nc1ccccc1,9.1%,0.6%[3.69 µM],3.9%,nt,?
Cc1ccc(CN2CCC(C(=O)Nc3ccc(Oc4cccnc4)cc3)CC2)cc1,-5.8%,-21.8%,-3.3%,10.4µM*,-21.1%
CCc1ccc(-c2nc(NC(=O)c3ccc(OCC(=O)Nc4ccc(F)cc4)c(OC)c3)sc2C)cc1,-6.7%,nt,13.9%,-9.4%,?
O=C(CN1C(=O)COc2ccccc2C1=O)c1ccc2c(c1)OCCO2,1.5%,-0.8%,1.9%,31.7%,59.1%
Cc1cccc(C)c1OCc1cc(C(=O)NCc2ccc(Cl)s2)no1,-1.9%,-10.2%,-0.1%,14.6%,10.4µM*
COc1ccc(C(=O)CC2(C(=O)O)CCCCC2)cc1,-53.8%,-1.7%,-2.7%,-1.6%,?
CCOc1cc(S(=O)(=O)NCCc2ccccc2C)c(OCC)cc1-n1cnnn1,-10.3%,12.1%,-1.1%,?,?
Cc1cc(NC(=O)c2cc(-c3ccccn3)nc3ccc(Br)cc23)no1,-9.0%,-6.5%,-1.3%,-4.2%,15.5%
CCN1C(=O)[C@@H]2[C@@H](c3ccc(-c4ccccc4)cc3)N3CCC[C@@]3(C(=O)OC)[C@@H]2C1=O,nt,2.3%,3.9%,nt,nt
Cc1ccc(C)c(C(=O)Nc2ccncc2)c1,-9.9%,7.5%,8.7%,?,2.08µM*
COc1cccc(N=Nc2c(=O)[nH]n3c(=O)c4c([nH]c23)CCC4)c1,?,7.2%,-23.2%,-2.5%,-29.5%
C/C(=N\N(Cc1ccccc1)c1ccccc1)c1cccnc1,nt,2.2%,-2.2%,8.28µM*,13.1µM*
SMILES,NS1 inh,RE007 growth inh,SARS PLP yeast,Pf growth 48h,Pf growth 96h
CN1CCN(S(=O)(=O)c2ccc(N(C)Cc3ccc(C(F)(F)F)cc3)c([N+](=O)[O-])c2)CC1,nt,5.8%,3.3%,10.4µM*,?
COc1ccc(S(=O)(=O)NC2CCCCCC2)cc1C(N)=O,15.6%,-7.3%,4.3%,14.7%,63.7%
CC(C)N(Cc1ccccc1)C(=O)CN1C(=O)NC(Cc2ccccc2)(c2ccccc2)C1=O (stereo not drawn),-3.0%,-12.8%,1.6%,?,11.7µM*
O=C(C=Cc1ccccc1Cl)c1ccccc1,nt,-13.1%,nt,nt,nt
CC1(C)C(N(O)C(=O)Nc2ccc(Cl)cc2)N(c2ccc(Cl)cc2)C(=O)N1CC(=O)NN (stereo not drawn),?,-10.1%,13.1%,nt,10.4µM*
COc1ccccc1/C=C/c1nc2ccc(OC(C)=O)cc2c(=O)o1,12.6%,2.7%,6.6%,1.7%,1.65µM*
O=C1c2ccsc2SCCN1Cc1c(F)cccc1Cl,-4.8%,-19.1%,2.2%,nt,?
O=C1C(Cc2ccccc2)Nc2ncnc(N3CCOCC3)c2N1Cc1ccc(Br)cc1 (stereo not drawn),nt,4.3%,2.0%,13.1µM*,?
COC(=O)c1cc(C(=O)Nc2ccc(C)cn2)cc([N+](=O)[O-])c1,0.1%,-17.9%,-6.7%,17.7%,11.7µM*
COc1cc(C(=O)Nc2ccc3c(c2)N(C(=O)CN2CCN(C)CC2)c2ccccc2CC3)cc(OC)c1OC,-3.1%,-18.3%,-0.6%,13.1µM*,?
Cc1c(C)c2c(OCC(=O)N3CCC(C(=O)O)CC3)cc3c(c2oc1=O)CCC(C)(C)O3,?,-12.8%,6.0%,?,5.22µM*
Cc1cc(C(F)(F)F)nc(SCCN2CCOCC2)c1C#N,1.4%,-2.6%,-0.8%,4.9%,12.1%
C/C(=N\NC(=O)c1cccc(C)c1)c1cccc(NC(=O)c2ccco2)c1,-20.5%,-0.7%,-4.2%,37.1%,0.0%
Cc1ccc(-n2c(C)nnc2SCC(=O)NC2CCCC2)cc1,1.8%,2.5%,19.1%,-24.5%,34.9%
Cc1ccc(C)n1NC(=O)c1ccccc1[N+](=O)[O-],7.0%,44.5%,3.3%,0.7%,-28.4%
CCC1CCCCN1CCCNC(=O)c1cn(CC)c2ccc(S(=O)(=O)N(C)C3CCCCC3)cc2c1=O (stereo not drawn),8.7%,-3.2%,7.5%,?,?
O=C(NCC(=O)N(c1cccnc1)C(C(=O)NC1CCCC1)c1ccc(F)cc1)c1ccco1 (stereo not drawn),?,nt,0.6%,28.7%,-31.1%[5.75 µM]
Cc1ccc(-c2cnc(NC(=O)CCC(=O)N3CCCCC3)n2C)cc1,-6.5%,-4.5%,-10.1%,55.1%,11.7µM*
NC(=S)N/N=C/c1ccc(-c2cc(Cl)ccc2Cl)o1,-66.2%,-27.3%,-22.7%,nt,4.65µM*
CN(CCC#N)C(=O)Cn1nc(Cc2ccncc2)c2ccccc2c1=O,-8.6%,-16.5%,8.0%,nt,13.1µM*
CCOC(=O)[C@H]1[C@H]2COc3ccc(OC)cc3[C@@H]2N2C(=O)CN(Cc3ccccc3)C(=O)[C@@]12C,nt,1.5%,9.3%,10.4µM*,?
CC(C)Cn1c(=O)c2sccc2n2c(CCCC(=O)NC3CCN(Cc4ccccc4)CC3)nnc12,-29.6%,-8.1%,-1.4%,0.0%,22.5%
C/C(CCN1CCc2nc(-c3ccccc3)c(-c3ccccc3)cc2C1)=N\O[C@@H](C)c1cn([C@H](CO)Cc2ccccc2)nn1,-24.5%,nt,4.0%,?,13.1µM*
NC(Cc1ccc(C(F)(F)F)cc1)c1csc(Nc2cc(Oc3ccccc3)ncn2)n1 (stereo not drawn),nt,-1.4%[18.4 µM],nt,nt,nt
